PubChem BioAssay
The source made the active and inactive calls.

Columns and labels:
[1] = test system: Plasmodium falciparum Sir2 (PF13_0152, Sir2A); experiment: Plasmodium falciparum Sir2A binding compounds – biochemical, small-molecule microarray, 635 nm fluorescence, primary screen (AID 1098); details: fluorescence 635 nm, higher = more signal;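 also: score merges spot fluorescence intensity with its signal-to-noise ratio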
[2] = probe aDKK1 binding to arrayed compounds – biochemical, biotinylated probe, 635/667 nm fluorescence, primary screen (AID 1099); details: small-molecule microarray, higher = more signal;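 also: score merges 667nm spot fluorescence with signal to noise across triplicate slides; reference of the scale not given here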
[3] = probe aCHRDL2 binding to arrayed compounds – biochemical, biotinylated probe, 635/667 nm fluorescence, primary screen (AID 1100); details: small-molecule microarray, higher = more signal
[4] = change in splice reporter luminescence, either direction, cell-based, HEK293, spliceosome inhibition project, primary screen (AID 1101); details: HEK293 splicing luciferase reporter, 24 h, higher = more signal, called active from +8 up or from −8 down;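 also: HEK293 cells carrying a splicing-competent luciferase reporter gene; test concentration not given here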
[5] = biological target: Fibroblast growth factor 10 (Homo sapiens) (UniProt O15520); experiment: compounds binding fibroblast growth factor 10 – biochemical, small-molecule microarray, 635 nm fluorescence, primary screen (AID 1102); details: FGF10 binding, fluorescence 635 nm, higher = more signal
Chain of Fibroblast growth factor 10 (Homo sapiens) (O15520 whole entry, looked up): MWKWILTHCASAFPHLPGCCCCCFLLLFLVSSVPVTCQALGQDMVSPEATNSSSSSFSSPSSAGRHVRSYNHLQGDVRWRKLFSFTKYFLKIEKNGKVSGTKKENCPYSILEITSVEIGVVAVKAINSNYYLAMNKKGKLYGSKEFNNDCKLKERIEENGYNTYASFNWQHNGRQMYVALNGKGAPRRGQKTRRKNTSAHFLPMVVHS

[6] = test system: glycogen synthase kinase-3 (GSK3A per assay name; protocol says GSK3B); experiment: compounds binding glycogen synthase kinase-3 – biochemical, small-molecule microarray, 635 nm fluorescence, GSK3A, primary screen (AID 1103); details: fluorescence 635 nm, higher = more signal; also: the record names both GSK3A and GSK3B
[7] = biological target: Epidermal growth factor receptor (Homo sapiens) (UniProt P00533); experiment: compounds binding epidermal growth factor receptor – biochemical, small-molecule microarray, 635 nm fluorescence, primary screen (AID 1104); details: EGFR binding, higher = more signal;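 also: score merges 667 nm emission intensity with spot signal to noise over triplicate slides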
Chain of Epidermal growth factor receptor (Homo sapiens) (P00533 whole entry, looked up): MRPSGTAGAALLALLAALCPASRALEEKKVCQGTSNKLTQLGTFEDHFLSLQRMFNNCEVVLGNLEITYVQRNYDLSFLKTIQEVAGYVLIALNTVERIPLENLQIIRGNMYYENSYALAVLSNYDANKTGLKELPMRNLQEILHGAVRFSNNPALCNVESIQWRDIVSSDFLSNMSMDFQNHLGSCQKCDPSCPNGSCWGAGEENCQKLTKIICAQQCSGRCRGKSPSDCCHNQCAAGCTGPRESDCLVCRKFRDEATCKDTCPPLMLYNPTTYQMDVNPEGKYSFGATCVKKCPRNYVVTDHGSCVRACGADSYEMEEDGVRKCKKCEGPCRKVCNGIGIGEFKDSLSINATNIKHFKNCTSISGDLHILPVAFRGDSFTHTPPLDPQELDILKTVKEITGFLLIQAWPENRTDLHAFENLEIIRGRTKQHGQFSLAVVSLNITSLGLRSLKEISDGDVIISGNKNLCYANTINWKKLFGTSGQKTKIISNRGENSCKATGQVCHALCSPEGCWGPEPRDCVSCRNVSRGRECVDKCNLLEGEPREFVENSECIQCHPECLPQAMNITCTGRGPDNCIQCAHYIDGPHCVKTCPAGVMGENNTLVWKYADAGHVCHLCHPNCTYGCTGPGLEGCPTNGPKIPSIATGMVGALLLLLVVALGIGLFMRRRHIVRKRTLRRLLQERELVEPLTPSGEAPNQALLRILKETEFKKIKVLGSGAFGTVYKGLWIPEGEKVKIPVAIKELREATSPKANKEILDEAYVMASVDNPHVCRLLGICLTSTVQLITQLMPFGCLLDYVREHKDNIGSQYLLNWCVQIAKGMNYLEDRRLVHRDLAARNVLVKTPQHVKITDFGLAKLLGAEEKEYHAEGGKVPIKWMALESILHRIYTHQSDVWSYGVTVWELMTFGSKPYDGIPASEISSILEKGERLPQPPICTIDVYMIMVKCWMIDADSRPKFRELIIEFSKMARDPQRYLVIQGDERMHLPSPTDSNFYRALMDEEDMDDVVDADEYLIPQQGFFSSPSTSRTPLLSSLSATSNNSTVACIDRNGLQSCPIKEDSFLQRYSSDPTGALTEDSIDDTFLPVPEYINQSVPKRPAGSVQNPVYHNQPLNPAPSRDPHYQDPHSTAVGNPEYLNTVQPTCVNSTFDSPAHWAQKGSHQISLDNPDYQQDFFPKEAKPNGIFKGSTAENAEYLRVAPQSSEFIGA

[8] = biological target: Follistatin-related protein 3 (Homo sapiens) (UniProt O95633); experiment: compounds binding follistatin-related protein 3 – biochemical, small-molecule microarray, 635 nm fluorescence, primary screen (AID 1105); details: FSTL3 binding, higher = more signal;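 also: score merges emission near 667 nm and signal to noise per printed spot across three slides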
Chain of Follistatin-related protein 3 (Homo sapiens) (O95633 whole entry, looked up): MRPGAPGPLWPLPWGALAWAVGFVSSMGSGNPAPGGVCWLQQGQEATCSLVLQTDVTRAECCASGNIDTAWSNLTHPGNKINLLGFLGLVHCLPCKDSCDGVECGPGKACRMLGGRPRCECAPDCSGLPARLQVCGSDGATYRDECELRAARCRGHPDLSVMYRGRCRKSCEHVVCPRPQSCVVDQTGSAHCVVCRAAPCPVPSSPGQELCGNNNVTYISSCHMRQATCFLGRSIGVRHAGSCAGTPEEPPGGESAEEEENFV

[9] = biological target: Dickkopf-related protein 1 (Homo sapiens) (UniProt O94907); experiment: small molecules binding DKK1 protein – biochemical, small-molecule microarray, 635 nm fluorescence scan, primary screen (AID 1106); details: higher = more signal;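 also: score merges emission near 667 nm with signal to noise over three replicate slides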
Chain of Dickkopf-related protein 1 (Homo sapiens) (O94907 whole entry, looked up): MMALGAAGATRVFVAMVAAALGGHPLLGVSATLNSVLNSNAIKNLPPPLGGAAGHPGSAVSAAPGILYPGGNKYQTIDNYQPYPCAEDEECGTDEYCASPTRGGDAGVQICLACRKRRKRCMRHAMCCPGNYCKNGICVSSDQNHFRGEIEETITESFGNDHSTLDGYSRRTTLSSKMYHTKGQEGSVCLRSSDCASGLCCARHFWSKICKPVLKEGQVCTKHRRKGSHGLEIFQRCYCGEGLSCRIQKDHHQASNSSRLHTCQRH

[10] = test system: Inhibin beta A chain (activin A); experiment: small molecules binding activin A – biochemical, small-molecule microarray, 635 nm fluorescence scan, primary screen (AID 1107); details: INHBA, higher = more signal;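 also: mouse activin A protein probed at 4.33 µg/mL on printed slides; score merges bound-protein fluorescence near 667 nm with spot signal-to-noise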

Structure (SMILES)	composite z-score [1]	composite z-score [2]	composite z-score [3]	z-score [4]	composite z-score [5]	composite z-score [6]	composite z-score [7]	composite z-score [8]	composite z-score [9]	composite z-score [10]
O=C(N1CCOCC1)[C@]1(CCS(=O)(=O)c2ccccc2)N=C(c2ccc(OCCCO)cc2)O[C@@H]1c1ccccc1	1.5	1.18	1.37	-1.04 (inactive)	0.59	0.7	-0.113	0.488	-0.753	0.599
CCOC(=O)C1=CCC(c2ccncc2)N(S(=O)(=O)c2ccc(C)cc2)C1 (stereo not given)	1.03	0.205	0.198	-1.3 (inactive)	1.34	1.29	0.432	1.05	0.332	0.856
COc1ccc([Si](C)(C)[C@H]2[C@H](CCO)O[C@@]3(C(=O)N(Cc4ccccc4)c4ccc(NC(=O)[C@H](C)O)cc43)[C@@H]2C)cc1	1.18	0.305	0.29	-2.35 (inactive)	0.139	0.0488	-0.0574	-0.0813	-0.119	0.209
C=C(CCCC)/C(=C/C[C@@H](OC(C)=O)c1cccc(OCCO)c1)c1cc(C(=O)OC)ccc1OC	1.31	-0.113	0.0282	-0.509 (inactive)	-0.004	-0.657	-0.347	0.212	-0.08	0.863
CN1C(=O)C2C=CC(C(O)c3ccc(I)cc3)N(N(c3ccccc3)c3ccccc3)C2C1=O (stereo not given)	0.727	-0.0078	0.914	1.19 (inactive)	-0.841	-0.487	-0.882	-0.309	-0.421	1.32
CCCNC(=O)[C@@]1(Sc2ccc(C)cc2)CC(=O)N(Cc2cc(C(F)(F)F)cc(C(F)(F)F)c2)[C@@H]1c1ccc(CO)cc1	-0.441	-0.09	0.738	-1.58 (inactive)	0.0468	-0.365	-0.738	-0.888	-1.2	0.108
C=CCN1C(=O)[C@]2(O[C@H](CCO)[C@@H]([Si](C)(C)c3ccc(OC)cc3)[C@@H]2C)c2cc(N3C(=O)c4ccccc4Oc4ccccc43)ccc21	1.16	-0.252	0.117	-1.38 (inactive)	0.402	0.209	0.0038	0.255	0.107	0.206
COCCOC(=O)N1C(=O)[C@@]2(c3cc(C#CCC(C(=O)OC)C(=O)OC)ccc31)[C@H](C(N)=O)[C@H]1C(=O)O[C@H](c3ccccc3)[C@H](c3ccccc3)N1[C@@H]2c1ccccc1OCCO	0.997	-0.202	-0.129	-1.32 (inactive)	1.37	1.31	0.958	1.09	0.47	0.486
